In the library only some 7.3% were active in any assay of this set; here they are far more common.
SMN2 splice up: increases expression of the SMN2 splice variant. HEK293 SMN2-luciferase splicing reporter, luminescence, 30-36 h. Potency, µM (series often up to 46.1 µM), without a hit: top-dose activity change, positive = activation, most hits filed as activators. AID 1458. 2.8% of 210,000 active; further: % of control where 0% means no effect; nearly all actives have a fitted effect of over 55% in size
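HEK293 cells carry an SMN2 […]–luciferase reporter in which exon 7 inclusion puts luciferase in frame. Cells were plated 10-12 h before compound addition, then incubated 30-36 h at 37C. ONE-Glo luminescence was read; sodium butyrate at 4.5 mM final served as control.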
NPC1 prom act: activates the NPC1 promoter. Huh7 NPC1 promoter luciferase reporter, 24 h. Potency, µM (titrated, usually from 9.22 µM), for inactives: at the highest dose activation, actives largely listed as activators. 2.4% of 320,000 active. AID 485313; further: % of control where 0% means no effect; nearly all actives have a fitted effect of over 60% in size
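Stable NPC1-promoter luciferase Huh7 line; cpd (DMSO) 24 h, 37 °C, 5% CO2; Amplite luciferase reagent 10 min RT; luminescence readout. qHTS format.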
FLuc modulator: inhibits or activates purified firefly luciferase, miR-21 counter-screen; P08659; purified FLuc, Km substrates, luminescence inhibition; Potency, µM (doses to about 57.5 µM), for inactives: at the top dose activity change, negative = inhibition, most hits filed as inhibitors; 6.9% of 360,000 active; AID 588342;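 further: plate controls were vehicle for no effect and reference inhibitor for full effect; nearly all actives have a fitted effect of over 55% in size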
Target sequence (P08659 whole entry, looked up): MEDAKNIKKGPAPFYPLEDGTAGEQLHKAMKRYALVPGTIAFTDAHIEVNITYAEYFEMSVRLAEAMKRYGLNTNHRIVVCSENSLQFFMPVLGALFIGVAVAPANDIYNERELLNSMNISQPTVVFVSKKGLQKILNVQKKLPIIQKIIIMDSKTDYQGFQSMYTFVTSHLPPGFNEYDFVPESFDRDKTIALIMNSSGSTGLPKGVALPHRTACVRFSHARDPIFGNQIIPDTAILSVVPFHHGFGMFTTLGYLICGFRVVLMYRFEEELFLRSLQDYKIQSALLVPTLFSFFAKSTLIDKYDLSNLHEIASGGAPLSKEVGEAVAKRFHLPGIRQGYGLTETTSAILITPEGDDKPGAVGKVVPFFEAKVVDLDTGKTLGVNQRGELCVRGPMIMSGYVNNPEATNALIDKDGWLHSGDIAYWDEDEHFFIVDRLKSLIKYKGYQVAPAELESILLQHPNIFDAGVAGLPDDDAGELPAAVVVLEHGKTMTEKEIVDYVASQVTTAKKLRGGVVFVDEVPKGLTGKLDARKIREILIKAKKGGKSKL
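Biochemical qHTS of compounds, final roughly 60 µM downward over six points, against 10 nM purified firefly luciferase using Km concentrations of substrates (10 uM D-luciferin, 10 uM ATP) in Tris acetate pH 7.5 buffer; luminescence output.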
KinaseGlo FLuc: blocks Kinase-Glo luciferase, a counter-screen artifact | Kinase-Glo luciferase, ATP luminescence, 8 min | Potency, µM (doses to about 38.3 µM), inactives show at the top dose activity change, negative = inhibition, most hits filed as inhibitors | Q27757 | 0.28% of 200,000 active; further: on the % scale 0 is the no-effect control and ±100 the full control effect; nearly all actives have a fitted effect of over 60% in size
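Compounds were added to a substrate mix at pH 7.2 (50 mM imidazole, 10 uM ATP, within the enzyme's linear range), followed by Kinase-Glo detection reagent; luminescence was measured after 8 minutes at ambient temperature.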
ELG1 genotox: inducers of genotoxicity in HEK293T ELG1-luciferase cells | HEK293T ELG1-luciferase reporter, luminescence, 16 h | Potency, µM (highest dose often 46 µM), for the others: top-dose activity change, positive = activation, actives largely listed as activators | 1.3% of 330,000 active; further: % of control where 0% means no effect; nearly all actives have a fitted effect of over 60% in size
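After overnight (16 hr) compound treatment at 37 °C, ELG1-luciferase HEK293T cells were lysed with ONE-Glo; luminescence quantified 30 min later at room temperature.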
Rab9 promoter act: Rab9 promoter activation; Potency, µM (doses to about 9.22 µM), inactives show top-dose activation, negative = inhibition, usual class: activators; 2.8% of 320,000 active; Huh7 Rab9 promoter-luciferase reporter, luminescence, 24 h; AID 485297; further: % of control where 0% means no effect; nearly all actives have a fitted effect of over 60% in size
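Rab9 promoter-driven luciferase in stably transfected Huh7 cells; 1500 cells/well rested 2 h, exposed to compound in DMSO for 24 h at 37 °C, 5% CO2. Luminescence read 10 min after adding luciferase reagent at ambient temperature.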
Active calls of the source: *; u = inconclusive; x = no result given; [ ] = remark or other dose. The call rests on the fitted dose curve; in most records, active means well fitted curve in the direction sought with a large enough effect; inconclusive means small, poorly fitted or top-dose-only effect, or another doubt; inactive means no such curve, though single readings can be large; an effect the other way counts as inactive or inconclusive. Potency means the concentration at half of the fitted maximal effect.

SMILES	SMN2 splice up	NPC1 prom act	FLuc modulator	KinaseGlo FLuc	ELG1 genotox	Rab9 promoter act
CCOc1ccc(NC(=O)CNC(=O)Cc2ccccc2)cc1	x	1%	5%	x	2%	2%
CCCCCC(=O)Nc1cccc(C2=NOC3(C2)C[C@@H](C(N)=O)N(C(=O)c2cc([N+](=O)[O-])cc([N+](=O)[O-])c2C)C3)c1 (stereo partly specified)	x	-5%	-17%	x	-1%	-4%
COC(=O)c1c(NC(C)=O)sc(C(=O)Nc2ccccc2F)c1C	7.1µM*	u	0%	5%	u	u
CCCN(Cc1cccs1)C(=O)Nc1ccc(F)c(Cl)c1	x	x	0%	x	x	x
Cc1cc(NC(=O)Nc2csc3c2CCCC3)ccc1Br	-1%	x	u	x	x	x
C/C(=C\C(=S)Nc1ccccc1)Nc1ccc2ccccc2c1	-2%	16%	17µM*	0%	26%	14%
Nc1nnc(SCC(=O)c2ccccc2)s1	19%	10%	-15%	0%	11%	18%
CCN(CC(=O)O)CC(=O)O	-1%[9.22 µM]	x	x	-3%[7.66 µM]	x	x
Cc1n[nH]c(=S)n1/N=C/c1ccc(OCc2ccc(Cl)cc2Cl)cc1	u	19%	u	1%	13%	10%
CN1CCSc2ccc(C(=O)Nc3cc(F)ccc3F)cc21	x	1.3µM*	2.1µM*	x	2.6µM*	0.89µM*
Cc1nn2c(=O)c(NC(=O)c3ccc(F)cc3)cnc2s1	26%	10%	2%[2.3 µM]	-1%	0%	14%
COCCn1c(CCC(=O)Nc2ccc(C)c(Cl)c2)nc2cccnc21	-8%	x	6%	x	x	x
COc1ccc(CNC(=O)CSc2nnc(NC(=O)c3ccccc3F)s2)cc1	x	3.2µM*	11µM*	x	u	2.2µM*
COc1ccc(CNC(=O)c2ccc(-c3nc(CSc4ccccc4)c(C)o3)cc2)cc1OC	x	x	-2%	x	x	x
CCOCCCNc1ccc(-c2ccccc2)nn1	14µM*	u	u	-9%	13µM*	2.2µM*
CCN(c1ccccc1)c1nnc(NC(=O)Nc2ccc(C)cc2)s1	x	x	1%	x	x	x
COc1ccc(NC(=S)c2ccc3ccccc3n2)cc1	x	3.2µM*	13µM*	x	u	4µM*
Cc1ccc(-c2cc(C(=O)Oc3ccc(C#N)cc3)no2)cc1	x	x	-21%	x	x	x
CCc1ccc(NC(=O)N(Cc2cn(CC)c3ccccc23)C2CCCCC2)cc1	13µM*	x	u	x	x	x
O=C(c1ccc(CSc2ccc(Cl)cc2)cc1)N1CCCC1	8%	24%	19µM*	0%	10%	u
CCCn1c(NCc2ccco2)nc2ccccc21	u	0%	0%	0%	2%	-7%
O=C(COc1ccccc1O)Nc1ccccc1Cl	3%	4µM*	21µM*	-2%	u	u
O=c1c2[nH]c3ccc(F)cc3c2ncn1Cc1ccncc1	x	-2%	1%	x	0%	0%
Cc1nc(NC(=S)Nc2ccccc2)sc1C	16µM*	u	2.7µM*	5%	15%	u
c1ccc(OCCCc2nc(-c3ccncc3)no2)cc1	14%	-2%	1%	2%	2%	0%
SMILES	SMN2 splice up	NPC1 prom act	FLuc modulator	KinaseGlo FLuc	ELG1 genotox	Rab9 promoter act
O=C(NN1CCOCC1)c1cn(-c2ccccc2)nc1-c1cccs1	x	1%	21µM*	x	1%	1%
Cc1csc(NC(=O)[C@@H](NC(=O)c2ccccc2)C(C)C)n1	-5%	-1%	-1%	1%	9%	-7%
Nc1ccn(Cc2ccccc2)n1	-5%	-5%	u	0%	-9%	-1%
Cc1cccc2c1-c1sc(C(=O)N3CCN(c4ccccc4)CC3)cc1CO2	24%	x	1%	x	x	x
Cc1ccc([N+](=O)[O-])cc1NC(=O)CCc1ccccc1	-4%	-6%	-3%	-1%	0%	0%
O=C(COC(=O)/C=C/c1ccccc1)Nc1cccnc1Cl	x	5%	u	x	0%	9%
CN(C)c1ncc2nc(CCc3ccccc3)c(=O)n(-c3ccccc3)c2n1	-9%	x	x	1%	x	x
COc1ccc(CCNc2ncnc3c2nnn3C)cc1	x	x	5%	x	x	x
O=C(CNC(=O)C1CCCCC1)Nc1ccc(Cl)cc1	11µM*	15%	-5%	4%	u	3%
O=C(Cn1cc(SCc2cccc(Cl)c2)c2ccccc21)N1CCCCCC1	x	x	-5%	x	x	x
O=C(c1cc(-c2ccccc2)nc2ccccc12)N1N=C(C(F)F)CC1(O)C(F)F (stereo unspecified)	-1%	24%	0%	-6%	0%	-9%
Nc1cc(Cl)nc(N/N=C/c2c(O)ccc3ccccc23)n1	u	u	2.7µM*	-3%	u	2.5µM*
CCc1c(C)nc2cc(-c3ccccc3)[nH]n2c1=O	x	3.2µM*	11µM*	x	u	u
Cc1cccc(-c2nc3cc(NC(=O)C4CCCO4)ccc3o2)c1 (stereo unspecified)	1µM*	0.32µM*	0.85µM*	u	1.2µM*	0.28µM*
C=CCNc1ncnc2c1[nH]c1ccc(Cl)cc12	-80%	5%	12µM*	-3%	u	30%
Cc1ccc(C(=O)C(NC(=O)c2ccco2)N2CCOCC2)cc1 (stereo unspecified)	13µM*	u	-11%	-2%	18µM*	u
COc1ccc2oc(=O)c(C(=O)Nc3ccccc3O)cc2c1	x	1µM*	0.6µM*	x	0.65µM*	0.4µM*
COc1ccc(/C=N/NC(=O)c2cccc(NC(=O)c3ccccc3Cl)c2)cc1OC	-10%	4%	u	0%	-6%	-3%
CN(C)S(=O)(=O)c1ccc(NC(=O)c2cc3ccccc3o2)cc1	0%	u	15µM*	-6%	-1%	u
COc1ccccc1/C=C/C=N/n1c(-c2ccccc2)n[nH]c1=S	x	2%	15µM*	x	-5%	13%
Nc1sccc1C(=O)c1ccc(Cl)cc1	28%	28%	u	-3%	11µM*	u
CNC(=O)C1CCC(Cn2c(=O)c3sccc3n(CC(=O)Nc3ccc(C)c(F)c3)c2=O)CC1 (stereo unspecified)	x	x	-6%	x	x	x
COc1ccc(NC(=O)c2cc3cc(OC)ccc3oc2=N)cc1	-22%	9%	9.5µM*	6%	10%	-1%
C=C(C)COc1ccc(-c2nc(N)ncc2Oc2ccccc2OC)c(O)c1	-4%	2%	21µM*	-6%	4%	2%
CN(C)c1ccc(NC(=O)CN2CCc3ccccc3C2)cc1	x	29%	24µM*	x	u	u
Cc1ccccc1OCC1Cc2c(nc(N)c(C#N)c2N)O1 (stereo unspecified)	x	u	13µM*	x	u	u

High-throughput results as filed in PubChem BioAssay.
